# Experimental data from paper PMC7862700, “An all-to-all approach to the identification of sequence-specific readers for epigenetic DNA modifications on cytosine”.
# Assays:
# Experiment in all cases: DAPPL (digital affinity profiling via proximity ligation, sequencing); 10 mM Tris-HCl pH 7.5, 50 mM NaCl, 1 mM DTT, 4% glycerol, room temperature, 30 min; GST-TFs on glutathione beads, 16-mer random dsDNA library, 0.1% formaldehyde crosslink after washing; high values mean tight binding
# Details in all cases: protein: recombinant; tags: N-terminal GST; dsDNA, one strand shown
# FLI1 = target: T1, FLI1 (Homo sapiens, UniProt Q01543 1-452)
# T1 sequence: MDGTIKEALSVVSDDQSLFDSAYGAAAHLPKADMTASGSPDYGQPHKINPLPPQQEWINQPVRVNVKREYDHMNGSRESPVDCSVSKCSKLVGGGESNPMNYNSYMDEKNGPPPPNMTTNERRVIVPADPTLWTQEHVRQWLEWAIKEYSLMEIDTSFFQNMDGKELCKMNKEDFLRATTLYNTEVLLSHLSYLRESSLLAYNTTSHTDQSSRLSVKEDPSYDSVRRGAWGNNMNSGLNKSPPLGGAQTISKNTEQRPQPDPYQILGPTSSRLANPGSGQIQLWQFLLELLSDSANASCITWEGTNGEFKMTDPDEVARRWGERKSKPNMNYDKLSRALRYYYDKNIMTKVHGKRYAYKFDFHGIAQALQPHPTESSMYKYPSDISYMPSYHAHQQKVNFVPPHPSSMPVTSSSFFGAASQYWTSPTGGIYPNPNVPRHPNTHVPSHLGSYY
# Procedure, shortened: (§1)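 Human transcription factors were made in yeast as GST fusions, captured on glutathione beads and barcoded with DNA. With a tag-only sample included, the pool was incubated with 200 nmole of a random double-stranded 16-mer DNA library in Tris/NaCl/DTT/glycerol buffer at room temperature for 30 min, then crosslinked with 0.1% formaldehyde after washing, ligated by proximity, amplified and sequenced. For binding signal, each hexamer's read frequency for a factor is divided by its frequency for the tag-only sample.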
# ELK1 = target: T2, ELK1 (Homo sapiens, UniProt P19419 1-428)
# T2 sequence: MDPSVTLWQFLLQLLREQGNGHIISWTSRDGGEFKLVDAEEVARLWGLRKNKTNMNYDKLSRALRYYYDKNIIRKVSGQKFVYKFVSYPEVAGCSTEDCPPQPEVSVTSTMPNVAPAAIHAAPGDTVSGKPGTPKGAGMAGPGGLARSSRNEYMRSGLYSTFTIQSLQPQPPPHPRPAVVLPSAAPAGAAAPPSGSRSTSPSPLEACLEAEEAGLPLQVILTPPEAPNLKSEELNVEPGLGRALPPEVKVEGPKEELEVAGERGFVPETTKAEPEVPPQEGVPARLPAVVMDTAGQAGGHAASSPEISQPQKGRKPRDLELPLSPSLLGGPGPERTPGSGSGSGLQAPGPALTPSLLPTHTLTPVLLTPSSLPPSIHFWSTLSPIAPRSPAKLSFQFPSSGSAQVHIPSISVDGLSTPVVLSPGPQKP
# Procedure, shortened: as §1
# GABPA = target: T3, GABPA (Homo sapiens, UniProt Q06546 1-454)
# T3 sequence: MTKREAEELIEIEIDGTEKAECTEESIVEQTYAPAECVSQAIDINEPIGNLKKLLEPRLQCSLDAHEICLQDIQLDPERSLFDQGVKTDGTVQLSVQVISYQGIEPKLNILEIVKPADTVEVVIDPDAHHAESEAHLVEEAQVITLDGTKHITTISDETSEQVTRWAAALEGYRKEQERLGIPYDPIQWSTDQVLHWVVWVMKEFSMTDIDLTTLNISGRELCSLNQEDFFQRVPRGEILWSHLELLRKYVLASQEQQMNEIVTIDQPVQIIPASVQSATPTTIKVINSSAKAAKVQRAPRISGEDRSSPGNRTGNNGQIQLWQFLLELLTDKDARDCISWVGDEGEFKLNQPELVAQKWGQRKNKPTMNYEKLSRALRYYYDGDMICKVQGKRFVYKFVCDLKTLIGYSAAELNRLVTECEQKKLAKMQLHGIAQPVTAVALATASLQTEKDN
# Procedure, shortened: as §1
# ERG = target: T4, ERG (Homo sapiens, UniProt P11308 1-479)
# T4 sequence: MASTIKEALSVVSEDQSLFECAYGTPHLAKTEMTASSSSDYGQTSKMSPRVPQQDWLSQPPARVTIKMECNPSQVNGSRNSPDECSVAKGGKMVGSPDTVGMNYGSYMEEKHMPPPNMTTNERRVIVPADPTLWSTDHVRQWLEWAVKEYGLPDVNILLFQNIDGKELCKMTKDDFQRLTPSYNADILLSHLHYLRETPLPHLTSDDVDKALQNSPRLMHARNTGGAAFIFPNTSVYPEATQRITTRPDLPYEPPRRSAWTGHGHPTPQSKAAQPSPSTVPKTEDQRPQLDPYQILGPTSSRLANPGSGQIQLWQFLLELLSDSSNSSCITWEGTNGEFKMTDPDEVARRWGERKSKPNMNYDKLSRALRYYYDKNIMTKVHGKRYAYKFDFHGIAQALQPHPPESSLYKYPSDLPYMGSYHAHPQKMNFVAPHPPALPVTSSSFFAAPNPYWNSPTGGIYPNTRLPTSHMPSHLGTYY
# Procedure, shortened: as §1
# ELF1 = ELF1 (Homo sapiens, UniProt P32519 1-619)
# Procedure, shortened: as §1
# EHF = target: T5, EHF (Homo sapiens, UniProt Q9NZC4 1-300)
# T5 sequence: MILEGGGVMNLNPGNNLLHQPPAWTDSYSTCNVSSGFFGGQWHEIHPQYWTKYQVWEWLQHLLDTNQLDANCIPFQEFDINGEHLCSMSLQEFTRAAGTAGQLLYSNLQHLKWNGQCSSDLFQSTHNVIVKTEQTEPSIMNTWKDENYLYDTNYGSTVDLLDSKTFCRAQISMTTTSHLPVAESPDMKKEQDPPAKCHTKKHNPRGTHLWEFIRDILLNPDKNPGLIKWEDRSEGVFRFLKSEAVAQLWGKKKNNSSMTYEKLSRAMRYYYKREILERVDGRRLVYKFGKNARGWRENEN
# Procedure, shortened: as §1
# SPI1 = SPI1 (Homo sapiens, UniProt P17947 1-270)
# Procedure, shortened: as §1
# SPIB = SPIB (Homo sapiens, UniProt Q01892 1-262)
# Procedure, shortened: as §1
# ELK3 = target: T6, ELK3 (Homo sapiens, UniProt P41970 1-407)
# T6 sequence: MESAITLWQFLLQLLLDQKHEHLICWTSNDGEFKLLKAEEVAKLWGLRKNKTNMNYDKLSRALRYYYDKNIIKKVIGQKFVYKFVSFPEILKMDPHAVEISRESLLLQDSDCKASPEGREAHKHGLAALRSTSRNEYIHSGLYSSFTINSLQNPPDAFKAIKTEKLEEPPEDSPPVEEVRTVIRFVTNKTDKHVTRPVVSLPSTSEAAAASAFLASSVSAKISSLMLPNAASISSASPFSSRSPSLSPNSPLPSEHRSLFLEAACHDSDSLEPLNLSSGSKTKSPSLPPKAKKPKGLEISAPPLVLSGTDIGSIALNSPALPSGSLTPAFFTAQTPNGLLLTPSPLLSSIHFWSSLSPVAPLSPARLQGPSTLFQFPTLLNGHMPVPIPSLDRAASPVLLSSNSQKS
# Procedure, shortened: as §1
# Sequence of ELF1 (P32519 whole entry): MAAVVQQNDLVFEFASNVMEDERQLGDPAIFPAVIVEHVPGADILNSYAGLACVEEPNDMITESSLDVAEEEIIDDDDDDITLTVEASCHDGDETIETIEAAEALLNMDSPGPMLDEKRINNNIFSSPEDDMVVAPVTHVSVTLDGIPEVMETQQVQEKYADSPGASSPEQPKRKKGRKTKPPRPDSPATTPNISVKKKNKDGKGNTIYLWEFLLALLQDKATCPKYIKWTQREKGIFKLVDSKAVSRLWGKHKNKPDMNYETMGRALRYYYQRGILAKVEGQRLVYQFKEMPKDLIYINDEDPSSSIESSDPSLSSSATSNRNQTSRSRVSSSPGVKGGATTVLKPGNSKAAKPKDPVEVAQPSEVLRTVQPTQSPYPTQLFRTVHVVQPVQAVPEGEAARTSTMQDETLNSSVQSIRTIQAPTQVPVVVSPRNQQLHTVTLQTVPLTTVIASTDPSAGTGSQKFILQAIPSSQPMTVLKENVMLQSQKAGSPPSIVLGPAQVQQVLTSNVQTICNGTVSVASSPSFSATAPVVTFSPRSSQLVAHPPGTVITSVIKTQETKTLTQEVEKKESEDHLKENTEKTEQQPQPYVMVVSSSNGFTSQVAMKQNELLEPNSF
# Sequence of SPIB (Q01892 whole entry): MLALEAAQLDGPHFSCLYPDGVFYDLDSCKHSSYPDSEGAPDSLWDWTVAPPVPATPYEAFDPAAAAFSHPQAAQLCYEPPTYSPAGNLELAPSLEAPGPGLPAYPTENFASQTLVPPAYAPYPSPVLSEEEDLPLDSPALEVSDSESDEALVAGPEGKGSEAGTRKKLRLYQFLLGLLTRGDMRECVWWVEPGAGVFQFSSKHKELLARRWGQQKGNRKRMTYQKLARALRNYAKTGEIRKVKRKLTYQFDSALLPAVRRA
sequence,measurement,setting,value
TAATTC,binding signal,FLI1,"1.5 fold enrichment (6-mer frequency, TF over GST control)"
same,binding signal,ELK1,"1.36 fold enrichment (6-mer frequency, TF over GST control)"
same,binding signal,GABPA,"1.48 fold enrichment (6-mer frequency, TF over GST control)"
same,binding signal,ERG,"1.48 fold enrichment (6-mer frequency, TF over GST control)"
same,binding signal,ELF1,"1.48 fold enrichment (6-mer frequency, TF over GST control)"
same,binding signal,EHF,"1.37 fold enrichment (6-mer frequency, TF over GST control)"
same,binding signal,SPI1,"1.33 fold enrichment (6-mer frequency, TF over GST control)"
same,binding signal,SPIB,"1.51 fold enrichment (6-mer frequency, TF over GST control)"
same,binding signal,ELK3,"1.58 fold enrichment (6-mer frequency, TF over GST control)"
